# Screening data: PubChem, National Center for Advancing Translational Sciences (NCATS)
# Most compounds without a hit are left out; they make up all but 7.4% or so of the library.
# Rab9 prom act – activates the Rab9 promoter; 2.8% of 320,000 active; Huh7 Rab9 promoter-luciferase reporter, luminescence, 24 h; Potency, µM (titrated, usually from 9.22 µM), for inactives: at the highest dose activation, negative = inhibition, usual class: activators; also: % of control where 0% means no effect; nearly all actives have a fitted effect of over 60% in size
#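 Luminescence from Amplite-detected luciferase (10 minutes, ambient) reports Rab9 promoter activation. Before that, stable Rab9-luciferase Huh7 cells (1500/well, reduced-serum OP-MEM I plus 10% FBS) were exposed to compound for 24 hours at 37C.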
# FLuc modulator – firefly luciferase modulation, counter-screen for miR-21 project; purified FLuc, Km substrates, luminescence inhibition; Potency, µM (titrated, usually from 57.5 µM), for inactives: at the highest dose activity change, negative = inhibition, hits mostly inhibitors; 6.9% of 360,000 active; AID 588342;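 also: plate controls were vehicle for no effect and reference inhibitor for full effect; nearly all actives have a fitted effect of over 55% in size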
# Target sequence (P08659 whole entry, looked up): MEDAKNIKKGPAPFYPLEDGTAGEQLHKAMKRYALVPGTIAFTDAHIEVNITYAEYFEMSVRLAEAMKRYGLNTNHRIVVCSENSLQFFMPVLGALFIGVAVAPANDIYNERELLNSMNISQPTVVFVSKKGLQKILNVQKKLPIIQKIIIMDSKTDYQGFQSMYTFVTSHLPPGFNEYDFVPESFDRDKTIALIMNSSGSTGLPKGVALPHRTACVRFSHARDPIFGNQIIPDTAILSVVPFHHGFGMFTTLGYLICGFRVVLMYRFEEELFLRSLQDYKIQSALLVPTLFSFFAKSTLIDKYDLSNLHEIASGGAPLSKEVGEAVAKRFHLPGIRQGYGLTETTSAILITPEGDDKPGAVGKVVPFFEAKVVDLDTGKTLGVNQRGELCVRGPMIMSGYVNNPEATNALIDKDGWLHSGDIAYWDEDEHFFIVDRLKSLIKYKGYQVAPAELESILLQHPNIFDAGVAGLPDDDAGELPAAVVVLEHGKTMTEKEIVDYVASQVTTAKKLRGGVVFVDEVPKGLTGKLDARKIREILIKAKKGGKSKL
#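 Biochemical qHTS of compounds, final roughly 60 µM downward over six points, against 10 nM purified firefly luciferase using Km concentrations of substrates (10 uM D-luciferin, 10 uM ATP) in Tris acetate pH 7.5 buffer; luminescence output.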
# SMN2 splice up – increases expression of the SMN2 splice variant; AID 1458; HEK293 SMN2-luciferase splicing reporter, luminescence, 30-36 h; Potency, µM (highest dose often 46.1 µM), for inactives: top-dose activity change, positive = activation, most hits filed as activators; 2.8% of 210,000 active; also: % of control where 0% means no effect; nearly all actives have a fitted effect of over 55% in size
#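 HEK293 cells carry an SMN2 […]–luciferase reporter in which exon 7 inclusion puts luciferase in frame. Cells were plated 10-12 h before compound addition, then incubated 30-36 h at 37C. ONE-Glo luminescence was read; sodium butyrate at 4.5 mM final served as control.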
# ELG1 genotox – induces genotoxicity in HEK293T cells with luciferase-tagged ELG1 | Potency, µM (titrated, usually from 46 µM), for inactives: top-dose activity change, positive = activation, actives largely listed as activators | AID 504466 | HEK293T ELG1-luciferase reporter, luminescence, 16 h | 1.3% of 330,000 active; also: % of control where 0% means no effect; nearly all actives have a fitted effect of over 60% in size
#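 After overnight (16 hr) compound treatment at 37 °C, ELG1-luciferase HEK293T cells were lysed with ONE-Glo; luminescence quantified 30 min later at room temperature.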
# KinaseGlo FLuc – Kinase-Glo luciferase inhibition (counter-screen); Q27757; 0.28% of 200,000 active; Kinase-Glo luciferase, ATP luminescence, 8 min; Potency, µM (highest dose often 38.3 µM), inactives show at the highest dose activity change, negative = inhibition, usual class: inhibitors; also: % is scaled to controls: 0 for no effect and ±100 for the full control effect; nearly all actives have a fitted effect of over 60% in size
#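 Substrate mix (final 50 mM imidazole pH 7.2, 50 mM KCl, 7 mM MgCl2, 10 uM ATP, 0.01% Tween 20, 0.05% BSA) plus pin-tool compound, then Kinase-Glo detection mix; 8 min ambient, luminescence read.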
# NPC1 prom act – activates the NPC1 promoter; Huh7 NPC1 promoter luciferase reporter, 24 h; Potency, µM (top dose mostly 9.22 µM), for the others: at the highest dose activation, actives largely listed as activators; AID 485313; 2.4% of 320,000 active; also: % of control where 0% means no effect; nearly all actives have a fitted effect of over 60% in size
#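 Quantitative HTS used a cell-based reporter: Huh7 cells stably bearing the NPC1 promoter upstream of luciferase were treated with compounds for 24 h, and promoter activation was read as luminescence.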
# * marks the source's active call; other numbers are inactive results; ? = inconclusive; / = no result shown; [ ] = dose if it differs, or a comment. Calls follow the shape of the dose curve; as a rule, active = well fitted curve in the direction sought with a large enough effect; inconclusive = small, poorly fitted or top-dose-only effect, or another doubt; inactive = no such curve, though single readings can be large; an effect the other way counts as inactive or inconclusive. Potency is read from the fitted curve at half-maximal effect.
SMILES,Rab9 prom act,FLuc modulator,SMN2 splice up,ELG1 genotox,KinaseGlo FLuc,NPC1 prom act
O=C(CN1C(=O)/C(=C\c2cccc(Br)c2)Oc2ccccc21)NCCCN1CCOCC1,-6%,6.7µM*,/,0%[9.26 µM],/,-1%
Cn1c(SCc2ccccc2F)nnc1-c1cnccn1,3.2µM*,?,/,?,/,?
CCc1ccc(-c2cc(C)no2)cc1S(=O)(=O)N1CCN(C(=O)c2ccco2)CC1,-1%,-3%,/,0%,/,-3%
C[C@@H]1CCCN(CP(=O)(c2ccccc2)c2ccccc2)C1,/,/,-14%[9.22 µM],/,0%[7.66 µM],/
COc1ccc(C(=O)CNc2ccccc2Br)cc1,?,7.6µM*,/,?,/,?
Cc1cc(C)n2ncc(C(=O)O)c2n1,2%,1%,3%,2%,0%,-3%
O=C(CCc1ccccc1)Nc1ccc(F)cc1F,?,?,14%,?,-4%,27%
Cc1cccc2nc(COc3ccc(Cl)c4cccnc34)cn12,?,12µM*,?,?,-3%,21%
C/C(=N\OC(=O)c1ccc(Br)cc1)c1ccccn1,-8%,0.54µM*,0%,2%,?,-1%
COC(=O)c1sccc1S(=O)(=O)N(CC(=O)Nc1c(C)cccc1C)c1ccc(C)c(C)c1,/,1%,/,/,/,/
Cc1cc(C(=O)O)c2c(=O)n(C)c(=O)n(C)c2n1,/,-9%,4%,/,/,/
O=S(=O)(O)c1cc(N=Nc2cccc3ccccc23)c(O)c2ncccc12,/,/,-8%[9.22 µM],/,-12%[7.66 µM],/
CNC(=S)Nc1ccc(-c2nc3ccc(C)cc3s2)cc1,0.4µM*,1.3µM*,11µM*,?,-2%,0.79µM*
CC(OC(=O)c1ccc([N+](=O)[O-])o1)C(=O)Nc1nc(-c2ccc(F)c(F)c2)cs1 (configuration not stated),?,24µM*,/,14%,/,?
Cc1ccc(-c2nc3ccccc3o2)cc1NC(=S)NC(=O)/C=C/c1ccco1,-1%,?,-12%,4%,4%,-17%
COc1ccccc1C(=O)COC(=O)/C(=C/c1ccccc1)NC(C)=O,-1%,0%,/,2%,/,4%
Cc1ccc(NC(=O)CCCn2nc(C)c3sc4ccccc4c3c2=O)c(Cl)c1,/,6µM*,/,/,/,/
CC1CCN(C(=O)c2cc(-c3cccc(Cl)c3)on2)CC1,/,24µM*,?,/,/,/
CN1CCN(c2nc3c(c(=O)n(C)c(=O)n3C)n2C)CC1,/,/,-5%[9.22 µM],/,0%[7.66 µM],/
O=[N+]([O-])c1ccc(O)c(/C=N/NC2=NS(=O)(=O)c3ccccc32)c1,12%,8.5µM*,-9%,-4%,-15%,4%
COc1ccc(CCCc2nnc(SCC(=O)Nc3cccc(C)c3)o2)cc1C,/,?,-7%,/,/,/
N#Cc1c(NC(=S)NC(=O)c2ccccc2)sc2c1CCCC2,?,?,16%,11%,-1%,25%
CN(C)/C=C/C(=O)c1ccc(-n2cccc2)cc1,2.8µM*,11µM*,13µM*,?,-19%,3.5µM*
CN1CCN(CCCNc2c(C=O)c(=O)[nH]c3ccccc23)CC1,-2%,-2%,/,1%,/,2%
CC(C)c1nnc(NC(=O)c2cc3ccccc3o2)s1,2µM*,6.7µM*,/,?,/,?
COc1ccc(CCNC(=O)c2cccc3ccccc23)cc1OC,-3%,0%,/,-1%,/,1%
